Screens as filed in PubChem BioAssay.
Compounds with a hit are over-represented: about 3.5% of the library has one in this group of screens.
GPR151 ag = activators of human GPR151, primary screen, cell-based, PathHunter beta-arrestin, luminescence; G-protein coupled receptor 151 (Homo sapiens), Q8TDV0; PathHunter beta-arrestin GPR151 cells; activation, % at 11.2 µM; 1% of 650,000 active; AID 1508602, 2020; in the data active = activation above about 4.9%;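 also: 0% = median of compound wells and 100% = cells with positive control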
FBW7 act = FBW7 E3 ligase activators, primary screen, biochemical, AlphaScreen, human | F-box/WD repeat-containing protein 7 (Homo sapiens), Q969H0 | AlphaScreen FBW7–phospho-cyclin E peptide binding, activator screen | normalized activity (activation), % at 26.1 µM | 0.13% of 650,000 active | AID 1259310, 2017; in the data active = normalized activity above about 1.9%;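 also: purified mutant Fbw7 with reduced substrate affinity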
Target sequence (Q969H0 whole entry, looked up): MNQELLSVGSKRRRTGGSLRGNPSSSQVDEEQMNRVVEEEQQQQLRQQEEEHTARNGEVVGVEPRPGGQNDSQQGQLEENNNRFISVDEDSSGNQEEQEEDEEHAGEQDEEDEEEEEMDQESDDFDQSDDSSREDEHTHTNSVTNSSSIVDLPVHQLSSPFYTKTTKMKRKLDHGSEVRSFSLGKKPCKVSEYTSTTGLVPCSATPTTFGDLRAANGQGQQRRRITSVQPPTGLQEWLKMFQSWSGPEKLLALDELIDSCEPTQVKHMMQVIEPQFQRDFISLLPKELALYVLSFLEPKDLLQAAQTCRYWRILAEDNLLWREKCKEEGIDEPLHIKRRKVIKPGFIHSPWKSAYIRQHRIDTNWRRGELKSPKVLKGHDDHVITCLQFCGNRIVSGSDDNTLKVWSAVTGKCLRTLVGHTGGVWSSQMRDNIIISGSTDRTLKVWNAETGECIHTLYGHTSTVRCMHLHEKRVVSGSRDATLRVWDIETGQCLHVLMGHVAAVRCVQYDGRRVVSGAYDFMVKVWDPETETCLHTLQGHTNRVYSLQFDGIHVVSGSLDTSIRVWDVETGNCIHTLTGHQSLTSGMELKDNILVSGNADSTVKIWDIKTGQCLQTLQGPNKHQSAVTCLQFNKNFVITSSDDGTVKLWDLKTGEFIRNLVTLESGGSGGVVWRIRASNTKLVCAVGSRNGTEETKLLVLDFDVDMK
MITF primary = MITF inhibitors, primary screen, biochemical, AlphaScreen, human; Microphthalmia-associated transcription factor (Homo sapiens), O75030; AlphaScreen MITF homodimerization, bead proximity signal; inhibition, % at 2.6 µM; 0.91% of 650,000 active; in the data active = inhibition above about 50%;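 also: 0% = vehicle wells with protein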
TEAD-YAP inh = TEAD-YAP interaction inhibition, primary screen, TEAD-YAP interaction inhibitor project, luminescence, HEK-TIYL cells. TEAD-Gal4/YAP UAS-luciferase luminescence. inhibition, % at 9.12 µM. 1.4% of 640,000 active. AID 1259422, 2018; in the data active = inhibition above about 32%;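 also: 0% = median of test compound wells and 100% = reference inhibitor wells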
The depositor's hits bear a star.

SMILES | GPR151 ag | FBW7 act | MITF primary | TEAD-YAP inh
Cc1cc(Cl)nc(Cl)c1C(=O)Nc1ccc(Cl)cc1 | -0.5 | -0.1 | 3.8 | -6.4
Cn1ccc(C(=O)Nc2nc3c(s2)CCCC3)n1 | -10.1 | 0.8 | 25.8 | 46.4*
COc1ccc(-c2cn3nc(N4CCCC(C(=O)N5CCCCCC5)C4)sc3n2)cc1 (stereo not given) | 0.7 | -0.2 | 6.8 | 45.0*
O=C(NCc1nc(-c2ccccc2)no1)C(Cl)(Cl)Cl | 0.0 | 0.1 | 10.6 | -16.9
Cc1ccc(CN2CCC3(CCC(CNC(=O)c4ccccc4)O3)CC2)cc1C (stereo not given) | 0.7 | -0.2 | -4.4 | -2.6
COc1ccc(O)c(/C=N\NC(=O)c2n[nH]c([N+](=O)[O-])n2)c1 | -1.4 | -0.9 | 52.6* | 4.2
CCN1C(=O)C2C(c3ccc(O)c(OC)c3)NC(C)(C(=O)OC)C2C1=O (stereo not given) | 3.1 | -0.1 | 1.9 | 44.9*
O=C(CCCn1c(=O)[nH]c2cc(Cl)ccc2c1=O)NC1CCCCCC1 | -0.6 | 0.1 | -1.5 | 10.5
Cc1ccc(C(=O)CN(C(=O)CCl)c2ccccc2)cc1 | -1.1 | 0.1 | 1.3 | 36.4*
O=C(NCCc1ccc(F)cc1)C(=O)Nc1cccc(Cl)c1 | 0.2 | 0.2 | 6.4 | 11.4
COc1cccc2sc(N3CCOCC3)nc12 | 0.0 | 2.0* | 15.7 | -32.9
O=S(=O)(O)CCc1cc[n+](CC(O)CO)cc1 (stereo not given) | -1.1 | 2.8* | 7.9 | 6.1
COC(=O)c1ccc(COc2ccc(CO)cc2OC)cc1 | -0.7 | 0.0 | -3.8 | -6.0
Nc1nccc(-c2ccc3nc(C4COc5ccc(C(=O)NC6CCCCC6)cc5C4)[nH]c3c2)n1 (stereo not given) | 0.7 | 6.0* | -0.2 | 5.8
COc1cc(Nc2nc(Nc3ccc(C(F)(F)F)cc3)nc3c2ncn3Cc2ccc(C(F)(F)F)cc2)cc(OC)c1OC | 1.0 | 0.1 | -1.6 | 6.1
CCOC(=O)N1CCN(c2cc(NC(C)C)c3c4c(onc24)-c2ccccc2C3=O)CC1 | 1.5 | -1.3 | 70.7* | 10.5
CCOc1ccc(-c2c[n+]3c(n2Cc2ccccc2)SCCC3)cc1 | 0.3 | 0.0 | 4.8 | 66.8*
CCOC(=O)Cn1cc(C(=O)OC)c2ccccc21 | 2.9 | 2.3* | 13.7 | -1.9
CC(=O)Oc1c(Cl)cc(N(C(C)=O)S(=O)(=O)c2ccccc2)cc1Cl | -0.4 | 0.0 | -4.4 | -4.2
C=CCn1c(COc2ccc(Br)cc2)nnc1SCC(=O)c1ccc(OC)cc1 | 0.8 | 0.3 | 11.3 | 9.8
COc1ccccc1N(C=O)/C=C1\Sc2ccccc2C1=O | -2.4 | 0.1 | 0.4 | 54.6*
C=CCn1c(SCC(=O)Nc2sc3c(c2C(N)=O)CCC3)nc2sc3c(c2c1=O)CCCC3 | -0.4 | -0.1 | -9.6 | 3.4
Cc1cccc(C)c1N(C)S(=O)(=O)c1ccc2[nH]cc(C(=O)NCc3cccnc3)c(=O)c2c1 | 2.5 | 0.0 | -0.4 | 34.0*
COc1cc2nc(Oc3ccccc3)nc(Nc3ccc(N4CCOCC4)cc3)c2cc1OC | 2.3 | -0.2 | 1.2 | 41.6*
COc1ccc(OC)c(Nc2cc(C)nc3ccc(OC)cc23)c1 | 0.2 | -0.2 | 1.3 | 67.6*
SMILES | GPR151 ag | FBW7 act | MITF primary | TEAD-YAP inh
Cc1ccc(NC(=O)CSc2nnc(NC(=O)COc3ccc(Cl)cc3)s2)cc1 | 0.4 | 0.0 | 10.7 | 1.1
COc1ccc(S(=O)(=O)N(Cc2ccccc2)c2ccccc2C(=O)NC2CC2)cc1 | 0.5 | 1.6 | 3.8 | 46.9*
CCOC(=O)CSC1=C(C#N)C(c2cccc(Cl)c2)CC(=O)N1 (stereo not given) | -0.6 | 0.0 | 7.1 | 65.8*
O=C(/C=C/Nc1ccc(Cl)cc1)c1ccccc1 | -2.5 | 0.0 | 9.4 | 35.2*
C1=C(N2CCCC2)CCCC1=[N+]1CCCC1 | -0.2 | -0.1 | 1.1 | 42.1*
N#C/C(=C/c1ccc(-c2ccc([N+](=O)[O-])cc2)o1)C(N)=O | 0.2 | 2.4* | 11.6 | 14.6
N#Cc1ccc(OCC(=O)NN=C2CCCC2)cc1 | 0.7 | 0.4 | 14.5 | -0.3
Cc1ccc(S(=O)(=O)Nc2cccc(C(=O)NCc3cccnc3)c2)cc1 | -0.4 | 0.2 | 17.2 | 58.1*
COCC(C)n1c(C)cc(C(=O)COC(=O)c2cccc(C)c2C)c1C (stereo not given) | -0.5 | -0.1 | 7.3 | 46.5*
CCOC(=O)c1cnc2c(OC)cccc2c1N1CCN(c2ccc([N+](=O)[O-])cc2)CC1 | 3.1 | -0.2 | 12.4 | -1.5
O=C(NCCN1CCNCC1)c1c(O)c2c([nH]c1=O)CCCC2 | 1.8 | 0.1 | 3.2 | 7.2
Cc1cccc(-n2c(SCC(=O)N3CCN(C)CC3)nnc2-c2c[nH]c3ccccc23)c1 | -0.5 | 0.1 | 3.1 | 2.6
Fc1cc(-c2nc(Nc3cccc(Cn4cccn4)c3)ncc2F)cc(N2CCOCC2)c1 | -1.7 | 0.1 | 17.1 | -5.9
O=C(COc1ccccc1)Nc1ccc(N2CCC(NCc3ccccc3)CC2)cc1 | 1.1 | -0.4 | 10.2 | 33.6*
Cc1nonc1C(=O)NCC1Cc2c(F)ccc(-c3ccc(C(=O)C4CC4)cc3)c2O1 (stereo not given) | -1.4 | 0.0 | -13.6 | 63.1*
CCCCCC(=O)Nc1ccc(C(=O)Nc2ccc(C)cc2C)cc1 | 3.5 | -0.2 | -8.4 | -3.1
CCOc1ccc(/C=C2\SC(N3CCOCC3)=NC2=O)cc1 | -0.4 | 2.3* | 7.9 | 8.0
CC(=O)c1c(C)[nH]c(C(=O)OCC(=O)Nc2ccc(C)cc2[N+](=O)[O-])c1C | 0.7 | -0.1 | -7.5 | 5.2
CC1(c2ccc(Br)cc2)CC(C)(C)N(C(=O)CSc2nc3ccccc3o2)c2ccccc21 (stereo not given) | 0.2 | -0.1 | 14.1 | -3.9
CCN(Cc1ccccc1)S(=O)(=O)c1cc(C(=O)Nc2ccc(Br)cc2)ccc1F | 1.3 | -0.1 | -0.6 | 50.3*
Cc1nnc(SCc2ccccc2)[nH]c1=O | 3.7 | -0.1 | -2.9 | 7.3
CC(C)(C)NC(=O)/C(=C\c1ccco1)NC(=O)c1ccco1 | -1.9 | -0.1 | 1.5 | 5.6
COc1cc(/C=N\NC(=O)COc2ccc(C)cc2C)cc(OC)c1O | 0.1 | 0.0 | 5.7 | -8.5
Cc1ccc(-c2csc(=Nc3cccc(C(F)(F)F)c3)n2CCc2ccccc2)cc1C | -1.8 | 0.0 | -0.2 | -9.0
CC(C)(C)c1ccc(-c2nc(-c3ccc(Br)cc3)no2)cc1 | -0.9 | 0.0 | -2.7 | -10.2
SMILES | GPR151 ag | FBW7 act | MITF primary | TEAD-YAP inh
Cc1ccc(C(=O)Oc2ccc(-c3nc4ccc(C)cc4s3)cc2)cc1 | -1.0 | 0.0 | -5.1 | 38.6*
COc1cc(Nc2nc(Nc3ccc(-n4ccnc4)cc3)nc3c2ncn3C(C)C)cc(OC)c1OC | -2.2 | 0.2 | -1.1 | 40.1*
CCN(CC)Cc1c(C(=O)N/N=C/c2ccc(O)c([N+](=O)[O-])c2)nnn1-c1nonc1N | -0.9 | -0.2 | 74.7* | 11.7
Clc1ccc(CN2CCN(/N=C/c3c(Cl)nc4sccn34)CC2)cc1 | 2.2 | -0.2 | 8.7 | 39.9*
COc1ccc(C(=O)N2CCN(Cc3ccccc3)CC2)cc1 | 0.2 | 0.1 | 46.8 | 1.1
CC1(C)C(c2ccccc2)=[N+]([O-])C(c2ccc(C(F)(F)F)cc2)N1O (stereo not given) | -0.8 | 0.3 | 3.8 | -11.5
